# Measurements from PMC7862700, “An all-to-all approach to the identification of sequence-specific readers for epigenetic DNA modifications on cytosine”.
# Experiments:
# Test in all cases: DAPPL (digital affinity profiling via proximity ligation, sequencing); 10 mM Tris-HCl pH 7.5, 50 mM NaCl, 1 mM DTT, 4% glycerol, room temperature, 30 min; GST-TFs on glutathione beads, 16-mer random dsDNA library, 0.1% formaldehyde crosslink after washing; high values mean tight binding
# [1] = target: T1, FLI1 (Homo sapiens, UniProt Q01543 1-452); conditions: protein: recombinant; tags: N-terminal GST; dsDNA, one strand shown
# T1 sequence: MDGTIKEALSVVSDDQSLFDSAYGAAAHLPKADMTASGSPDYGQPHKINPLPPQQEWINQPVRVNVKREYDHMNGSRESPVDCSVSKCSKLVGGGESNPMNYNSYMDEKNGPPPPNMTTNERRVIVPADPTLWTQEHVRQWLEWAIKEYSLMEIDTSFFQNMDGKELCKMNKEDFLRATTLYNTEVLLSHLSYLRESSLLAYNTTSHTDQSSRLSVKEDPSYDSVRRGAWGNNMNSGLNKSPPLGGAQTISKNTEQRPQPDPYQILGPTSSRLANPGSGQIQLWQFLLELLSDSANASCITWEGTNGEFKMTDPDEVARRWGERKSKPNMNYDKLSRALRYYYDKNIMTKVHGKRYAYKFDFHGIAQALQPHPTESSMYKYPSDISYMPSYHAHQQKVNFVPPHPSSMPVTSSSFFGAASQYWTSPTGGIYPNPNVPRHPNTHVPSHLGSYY
# Outline: (§1)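 After expression in yeast as GST fusions, human transcription factors were bound to glutathione beads, DNA-barcoded and mixed with a tag-only sample. The pools were incubated with 200 nmole of a 16-mer random double-stranded DNA library in Tris/NaCl/DTT/glycerol buffer (30 min, room temperature), washed and crosslinked with 0.1% formaldehyde. Proximity ligation with BsaI/T4 ligase ran for 1 h at 37 °C, before PCR amplification and sequencing on an Illumina NextSeq500. Binding signal is a hexamer's read frequency for a factor divided by its frequency for the tag-only sample.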
# [2] = target: T2, ELK1 (Homo sapiens, UniProt P19419 1-428); conditions: protein: recombinant; tags: N-terminal GST; dsDNA, one strand shown
# T2 sequence: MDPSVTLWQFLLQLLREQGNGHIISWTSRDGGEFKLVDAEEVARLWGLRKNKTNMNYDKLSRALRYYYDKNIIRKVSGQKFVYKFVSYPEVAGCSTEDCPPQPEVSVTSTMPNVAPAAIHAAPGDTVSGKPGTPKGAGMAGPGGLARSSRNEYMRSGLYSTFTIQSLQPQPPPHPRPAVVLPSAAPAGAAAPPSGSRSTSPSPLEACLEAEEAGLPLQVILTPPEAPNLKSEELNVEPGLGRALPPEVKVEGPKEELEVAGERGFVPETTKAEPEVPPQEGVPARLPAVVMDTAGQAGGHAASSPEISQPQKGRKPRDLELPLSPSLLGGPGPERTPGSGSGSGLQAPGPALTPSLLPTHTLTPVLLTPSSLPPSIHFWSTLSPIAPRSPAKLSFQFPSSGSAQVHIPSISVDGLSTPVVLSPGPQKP
# Outline: as §1
# [3] = target: T3, GABPA (Homo sapiens, UniProt Q06546 1-454); conditions: protein: recombinant; tags: N-terminal GST; dsDNA, one strand shown
# T3 sequence: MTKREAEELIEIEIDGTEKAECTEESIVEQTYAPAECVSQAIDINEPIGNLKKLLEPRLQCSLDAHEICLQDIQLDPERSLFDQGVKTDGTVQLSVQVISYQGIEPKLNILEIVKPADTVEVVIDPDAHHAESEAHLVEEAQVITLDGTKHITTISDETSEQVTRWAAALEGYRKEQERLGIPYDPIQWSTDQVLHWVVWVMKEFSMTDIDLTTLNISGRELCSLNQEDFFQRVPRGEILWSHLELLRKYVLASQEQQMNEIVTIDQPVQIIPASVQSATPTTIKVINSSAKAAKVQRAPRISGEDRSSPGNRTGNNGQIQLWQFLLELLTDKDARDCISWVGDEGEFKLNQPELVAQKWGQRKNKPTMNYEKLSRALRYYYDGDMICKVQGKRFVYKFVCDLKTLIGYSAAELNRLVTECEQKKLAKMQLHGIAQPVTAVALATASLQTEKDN
# Outline: as §1
# [4] = target: T4, ERG (Homo sapiens, UniProt P11308 1-479); conditions: protein: recombinant; tags: N-terminal GST; dsDNA, one strand shown
# T4 sequence: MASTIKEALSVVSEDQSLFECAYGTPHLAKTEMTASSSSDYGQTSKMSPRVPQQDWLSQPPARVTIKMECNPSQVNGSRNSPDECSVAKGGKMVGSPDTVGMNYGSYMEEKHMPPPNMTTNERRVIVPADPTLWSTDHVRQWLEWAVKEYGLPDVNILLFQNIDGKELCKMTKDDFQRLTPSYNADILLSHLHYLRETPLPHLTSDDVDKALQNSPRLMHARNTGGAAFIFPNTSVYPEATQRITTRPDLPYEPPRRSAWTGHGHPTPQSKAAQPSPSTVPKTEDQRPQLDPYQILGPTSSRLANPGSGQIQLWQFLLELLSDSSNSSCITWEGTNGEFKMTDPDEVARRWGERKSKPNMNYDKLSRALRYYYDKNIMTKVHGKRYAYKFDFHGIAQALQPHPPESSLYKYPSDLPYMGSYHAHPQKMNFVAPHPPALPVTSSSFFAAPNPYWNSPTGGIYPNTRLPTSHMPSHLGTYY
# Outline: as §1
# [5] = target: ELF1 (Homo sapiens, UniProt P32519 1-619); conditions: protein: recombinant; tags: N-terminal GST; dsDNA, one strand shown
# ELF1, sequence (P32519 whole entry): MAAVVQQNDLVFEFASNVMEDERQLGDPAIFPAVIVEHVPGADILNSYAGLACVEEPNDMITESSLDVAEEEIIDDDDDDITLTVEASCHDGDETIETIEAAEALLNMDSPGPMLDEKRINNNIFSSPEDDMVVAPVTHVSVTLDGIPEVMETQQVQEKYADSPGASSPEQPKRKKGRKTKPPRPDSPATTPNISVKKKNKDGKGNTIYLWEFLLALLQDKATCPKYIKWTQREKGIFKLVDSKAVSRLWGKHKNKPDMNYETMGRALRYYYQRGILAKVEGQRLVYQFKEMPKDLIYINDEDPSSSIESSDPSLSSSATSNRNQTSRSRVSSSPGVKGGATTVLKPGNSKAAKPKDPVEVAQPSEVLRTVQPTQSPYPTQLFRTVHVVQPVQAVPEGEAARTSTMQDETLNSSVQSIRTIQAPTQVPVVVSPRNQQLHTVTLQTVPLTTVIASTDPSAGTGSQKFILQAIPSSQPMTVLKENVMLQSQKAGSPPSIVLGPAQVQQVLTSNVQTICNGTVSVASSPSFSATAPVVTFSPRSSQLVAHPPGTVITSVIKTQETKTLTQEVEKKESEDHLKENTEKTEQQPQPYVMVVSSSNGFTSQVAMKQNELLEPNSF
# Outline: as §1
# [6] = target: T5, EHF (Homo sapiens, UniProt Q9NZC4 1-300); conditions: protein: recombinant; tags: N-terminal GST; dsDNA, one strand shown
# T5 sequence: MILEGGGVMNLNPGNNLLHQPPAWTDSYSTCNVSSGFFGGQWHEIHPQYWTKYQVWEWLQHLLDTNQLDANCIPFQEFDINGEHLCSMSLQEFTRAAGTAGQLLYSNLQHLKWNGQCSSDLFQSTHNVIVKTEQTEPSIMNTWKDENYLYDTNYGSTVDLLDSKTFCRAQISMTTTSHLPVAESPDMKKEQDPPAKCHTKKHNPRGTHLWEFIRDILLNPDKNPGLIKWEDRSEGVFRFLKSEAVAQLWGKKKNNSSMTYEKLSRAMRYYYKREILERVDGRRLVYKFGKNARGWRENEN
# Outline: as §1
# [7] = target: SPI1 (Homo sapiens, UniProt P17947 1-270); conditions: protein: recombinant; tags: N-terminal GST; dsDNA, one strand shown
# Outline: as §1
# [8] = target: SPIB (Homo sapiens, UniProt Q01892 1-262); conditions: protein: recombinant; tags: N-terminal GST; dsDNA, one strand shown
# SPIB, sequence (Q01892 whole entry): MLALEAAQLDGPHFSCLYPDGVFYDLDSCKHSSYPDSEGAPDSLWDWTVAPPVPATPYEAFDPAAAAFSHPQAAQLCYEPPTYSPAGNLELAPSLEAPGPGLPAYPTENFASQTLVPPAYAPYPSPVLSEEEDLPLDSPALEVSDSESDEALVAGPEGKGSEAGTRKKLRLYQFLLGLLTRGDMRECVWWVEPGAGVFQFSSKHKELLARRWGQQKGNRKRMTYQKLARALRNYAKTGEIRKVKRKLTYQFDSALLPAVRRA
# Outline: as §1
# [9] = target: T6, ELK3 (Homo sapiens, UniProt P41970 1-407); conditions: protein: recombinant; tags: N-terminal GST; dsDNA, one strand shown
# T6 sequence: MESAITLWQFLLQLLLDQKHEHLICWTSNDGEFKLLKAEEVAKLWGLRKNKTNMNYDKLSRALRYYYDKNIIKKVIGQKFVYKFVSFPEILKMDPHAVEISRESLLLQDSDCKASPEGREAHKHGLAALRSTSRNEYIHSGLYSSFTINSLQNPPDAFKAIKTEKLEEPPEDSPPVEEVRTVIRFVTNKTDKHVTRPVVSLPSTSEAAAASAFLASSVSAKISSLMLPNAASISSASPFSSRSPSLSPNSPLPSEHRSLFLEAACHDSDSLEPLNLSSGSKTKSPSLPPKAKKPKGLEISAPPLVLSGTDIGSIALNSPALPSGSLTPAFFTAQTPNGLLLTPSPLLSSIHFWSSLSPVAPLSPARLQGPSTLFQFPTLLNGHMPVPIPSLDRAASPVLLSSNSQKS
# Outline: as §1
# [10] = target: T7, FEV (Homo sapiens, UniProt Q99581 1-238); conditions: protein: recombinant; tags: N-terminal GST; dsDNA, one strand shown
# T7 sequence: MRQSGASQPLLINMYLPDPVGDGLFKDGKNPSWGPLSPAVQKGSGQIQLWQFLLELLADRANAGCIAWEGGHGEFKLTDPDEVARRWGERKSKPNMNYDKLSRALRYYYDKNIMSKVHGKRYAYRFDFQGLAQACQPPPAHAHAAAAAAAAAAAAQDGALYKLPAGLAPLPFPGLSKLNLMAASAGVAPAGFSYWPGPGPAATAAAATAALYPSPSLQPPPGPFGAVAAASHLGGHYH
# Outline: as §1
# [11] = target: ETV5 (Homo sapiens, UniProt P41161 1-510); conditions: protein: recombinant; tags: N-terminal GST; dsDNA, one strand shown
# ETV5, sequence (P41161 whole entry): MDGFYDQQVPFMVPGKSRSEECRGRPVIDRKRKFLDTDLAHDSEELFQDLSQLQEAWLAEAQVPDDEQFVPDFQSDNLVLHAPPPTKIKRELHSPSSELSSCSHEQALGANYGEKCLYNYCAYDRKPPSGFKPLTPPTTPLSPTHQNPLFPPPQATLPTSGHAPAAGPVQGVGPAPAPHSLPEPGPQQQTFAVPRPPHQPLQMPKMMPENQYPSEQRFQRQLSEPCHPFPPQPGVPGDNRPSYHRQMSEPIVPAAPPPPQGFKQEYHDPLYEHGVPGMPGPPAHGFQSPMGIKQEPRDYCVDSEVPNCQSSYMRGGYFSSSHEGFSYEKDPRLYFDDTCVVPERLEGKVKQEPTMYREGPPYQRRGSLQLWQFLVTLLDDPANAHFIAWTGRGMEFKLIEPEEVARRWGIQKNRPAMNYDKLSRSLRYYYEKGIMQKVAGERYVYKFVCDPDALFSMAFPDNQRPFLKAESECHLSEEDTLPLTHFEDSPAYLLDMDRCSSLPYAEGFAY
# Outline: as §1
# [12] = target: HSF1 (Homo sapiens, UniProt Q00613 1-529); conditions: protein: recombinant; tags: N-terminal GST; chain copies: 3; dsDNA, one strand shown
# HSF1, sequence (Q00613 whole entry): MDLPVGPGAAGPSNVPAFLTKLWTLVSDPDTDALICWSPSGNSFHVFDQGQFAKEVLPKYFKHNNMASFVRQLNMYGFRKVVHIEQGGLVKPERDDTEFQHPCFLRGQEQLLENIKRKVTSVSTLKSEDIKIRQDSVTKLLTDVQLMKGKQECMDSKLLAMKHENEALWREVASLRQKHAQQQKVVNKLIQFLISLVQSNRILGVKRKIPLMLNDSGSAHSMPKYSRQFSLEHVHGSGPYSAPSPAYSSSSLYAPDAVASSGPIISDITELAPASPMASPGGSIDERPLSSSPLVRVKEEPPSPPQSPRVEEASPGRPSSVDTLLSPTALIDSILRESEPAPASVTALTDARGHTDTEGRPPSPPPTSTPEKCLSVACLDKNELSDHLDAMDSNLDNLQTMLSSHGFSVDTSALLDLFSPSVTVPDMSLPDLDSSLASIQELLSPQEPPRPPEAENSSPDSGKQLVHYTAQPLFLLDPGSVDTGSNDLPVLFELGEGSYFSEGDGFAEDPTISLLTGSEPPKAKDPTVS
# Outline: as §1
# [13] = target: T8, SPIC (Homo sapiens, UniProt Q8N5J4 1-248); conditions: protein: recombinant; tags: N-terminal GST; dsDNA, one strand shown
# T8 sequence: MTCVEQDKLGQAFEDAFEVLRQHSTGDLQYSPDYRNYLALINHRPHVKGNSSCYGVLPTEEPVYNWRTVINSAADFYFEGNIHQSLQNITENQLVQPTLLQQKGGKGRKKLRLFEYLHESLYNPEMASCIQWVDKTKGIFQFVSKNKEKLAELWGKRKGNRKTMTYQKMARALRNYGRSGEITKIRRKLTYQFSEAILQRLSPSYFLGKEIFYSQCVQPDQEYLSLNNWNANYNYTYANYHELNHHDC
# Outline: as §1
# [14] = target: ELF4 (Homo sapiens, UniProt Q99607 1-663); conditions: protein: recombinant; tags: N-terminal GST; dsDNA, one strand shown
# ELF4, sequence (Q99607 whole entry): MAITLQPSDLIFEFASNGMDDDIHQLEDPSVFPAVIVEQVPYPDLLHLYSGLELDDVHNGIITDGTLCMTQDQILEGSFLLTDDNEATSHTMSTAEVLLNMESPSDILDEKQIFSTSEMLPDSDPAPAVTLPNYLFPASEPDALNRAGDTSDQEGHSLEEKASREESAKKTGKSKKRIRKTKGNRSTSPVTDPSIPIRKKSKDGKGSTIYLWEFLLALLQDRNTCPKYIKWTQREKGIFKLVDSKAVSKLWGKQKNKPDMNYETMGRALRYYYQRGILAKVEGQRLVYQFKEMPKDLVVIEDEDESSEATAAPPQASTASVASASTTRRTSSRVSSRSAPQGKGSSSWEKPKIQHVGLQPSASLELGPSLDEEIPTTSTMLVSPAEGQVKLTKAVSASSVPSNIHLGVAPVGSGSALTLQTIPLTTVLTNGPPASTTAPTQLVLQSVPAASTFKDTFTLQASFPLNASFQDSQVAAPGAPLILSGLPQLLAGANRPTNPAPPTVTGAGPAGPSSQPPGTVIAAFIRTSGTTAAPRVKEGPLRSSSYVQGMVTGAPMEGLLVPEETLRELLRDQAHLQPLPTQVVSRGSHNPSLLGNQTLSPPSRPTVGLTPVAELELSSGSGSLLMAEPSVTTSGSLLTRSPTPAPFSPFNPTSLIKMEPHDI
# Outline: as §1
# [15] = target: T9, ELK4 (Homo sapiens, UniProt P28324-2 1-405); conditions: protein: recombinant; tags: N-terminal GST; dsDNA, one strand shown
# T9 sequence: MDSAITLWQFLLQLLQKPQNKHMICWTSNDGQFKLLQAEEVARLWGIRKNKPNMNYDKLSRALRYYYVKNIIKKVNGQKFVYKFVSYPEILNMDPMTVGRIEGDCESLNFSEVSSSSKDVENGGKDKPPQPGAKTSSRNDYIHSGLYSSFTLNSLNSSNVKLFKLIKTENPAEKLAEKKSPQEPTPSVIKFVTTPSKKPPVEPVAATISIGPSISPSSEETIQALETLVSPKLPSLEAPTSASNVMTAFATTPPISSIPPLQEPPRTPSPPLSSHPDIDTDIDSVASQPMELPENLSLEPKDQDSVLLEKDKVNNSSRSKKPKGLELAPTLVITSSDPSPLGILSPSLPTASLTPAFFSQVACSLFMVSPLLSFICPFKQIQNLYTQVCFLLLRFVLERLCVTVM
# Outline: as §1
# [16] = target: T10, ETV2 (Homo sapiens, UniProt O00321 1-342); conditions: protein: recombinant; tags: N-terminal GST; dsDNA, one strand shown
# T10 sequence: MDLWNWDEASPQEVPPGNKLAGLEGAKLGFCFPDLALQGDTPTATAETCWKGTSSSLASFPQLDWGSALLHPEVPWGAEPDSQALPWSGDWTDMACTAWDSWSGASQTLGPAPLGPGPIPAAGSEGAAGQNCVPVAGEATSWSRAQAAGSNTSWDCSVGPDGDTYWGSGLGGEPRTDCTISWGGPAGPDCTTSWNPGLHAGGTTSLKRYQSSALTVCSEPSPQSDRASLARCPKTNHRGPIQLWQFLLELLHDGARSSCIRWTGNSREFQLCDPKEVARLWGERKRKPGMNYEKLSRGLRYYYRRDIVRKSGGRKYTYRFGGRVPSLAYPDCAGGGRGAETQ
# Outline: as §1
# [17] = target: T11, ELF3 (Homo sapiens, UniProt P78545 1-371); conditions: protein: recombinant; tags: N-terminal GST; dsDNA, one strand shown
# T11 sequence: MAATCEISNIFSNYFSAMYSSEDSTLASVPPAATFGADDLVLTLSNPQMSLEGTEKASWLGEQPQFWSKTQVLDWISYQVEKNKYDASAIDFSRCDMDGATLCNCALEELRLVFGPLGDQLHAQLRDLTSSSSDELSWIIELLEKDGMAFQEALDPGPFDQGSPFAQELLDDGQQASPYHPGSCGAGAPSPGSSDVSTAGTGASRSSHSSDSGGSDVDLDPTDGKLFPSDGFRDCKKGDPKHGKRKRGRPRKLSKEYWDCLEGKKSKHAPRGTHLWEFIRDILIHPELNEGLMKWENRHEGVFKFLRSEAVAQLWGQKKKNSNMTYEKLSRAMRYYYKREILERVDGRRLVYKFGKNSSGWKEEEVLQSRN
# Outline: as §1
# [18] = target: CRX (Homo sapiens, UniProt O43186 1-299); conditions: protein: recombinant; tags: N-terminal GST; dsDNA, one strand shown
# CRX, sequence (O43186 whole entry): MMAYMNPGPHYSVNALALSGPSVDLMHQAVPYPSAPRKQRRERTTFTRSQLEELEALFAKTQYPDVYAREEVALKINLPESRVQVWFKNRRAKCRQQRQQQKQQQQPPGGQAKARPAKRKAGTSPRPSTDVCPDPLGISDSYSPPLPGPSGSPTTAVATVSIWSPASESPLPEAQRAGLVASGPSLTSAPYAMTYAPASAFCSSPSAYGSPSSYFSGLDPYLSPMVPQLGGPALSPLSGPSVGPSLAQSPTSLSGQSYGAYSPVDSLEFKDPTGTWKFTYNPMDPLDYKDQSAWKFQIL
# Outline: as §1
# [19] = target: ETV1 (Homo sapiens, UniProt P50549 1-477); conditions: protein: recombinant; tags: N-terminal GST; dsDNA, one strand shown
# ETV1, sequence (P50549 whole entry): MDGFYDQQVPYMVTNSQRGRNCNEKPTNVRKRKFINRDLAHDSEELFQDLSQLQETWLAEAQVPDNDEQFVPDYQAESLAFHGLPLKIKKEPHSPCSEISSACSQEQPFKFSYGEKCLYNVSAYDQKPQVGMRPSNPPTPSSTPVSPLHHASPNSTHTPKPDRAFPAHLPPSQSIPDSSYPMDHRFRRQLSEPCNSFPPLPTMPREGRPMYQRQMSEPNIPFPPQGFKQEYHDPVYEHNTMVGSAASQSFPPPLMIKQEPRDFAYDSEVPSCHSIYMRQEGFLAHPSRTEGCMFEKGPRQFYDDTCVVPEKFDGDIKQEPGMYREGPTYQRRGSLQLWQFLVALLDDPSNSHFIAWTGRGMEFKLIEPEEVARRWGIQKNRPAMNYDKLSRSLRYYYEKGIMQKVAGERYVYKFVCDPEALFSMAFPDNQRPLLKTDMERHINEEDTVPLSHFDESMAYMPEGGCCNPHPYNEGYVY
# Outline: as §1
sequence,measurement,setting,value
ATATTT,binding signal,[1],"1.6 fold enrichment (6-mer frequency, TF over GST control)"
same,binding signal,[2],"1.54 fold enrichment (6-mer frequency, TF over GST control)"
same,binding signal,[3],"1.55 fold enrichment (6-mer frequency, TF over GST control)"
same,binding signal,[4],"1.53 fold enrichment (6-mer frequency, TF over GST control)"
same,binding signal,[5],"1.55 fold enrichment (6-mer frequency, TF over GST control)"
same,binding signal,[6],"1.56 fold enrichment (6-mer frequency, TF over GST control)"
same,binding signal,[7],"1.43 fold enrichment (6-mer frequency, TF over GST control)"
same,binding signal,[8],"1.51 fold enrichment (6-mer frequency, TF over GST control)"
same,binding signal,[9],"1.47 fold enrichment (6-mer frequency, TF over GST control)"
same,binding signal,[10],"1.47 fold enrichment (6-mer frequency, TF over GST control)"
same,binding signal,[11],"1.54 fold enrichment (6-mer frequency, TF over GST control)"
same,binding signal,[12],"1.52 fold enrichment (6-mer frequency, TF over GST control)"
same,binding signal,[13],"1.45 fold enrichment (6-mer frequency, TF over GST control)"
same,binding signal,[14],"1.53 fold enrichment (6-mer frequency, TF over GST control)"
same,binding signal,[15],"1.81 fold enrichment (6-mer frequency, TF over GST control)"
same,binding signal,[16],"1.55 fold enrichment (6-mer frequency, TF over GST control)"
same,binding signal,[17],"1.54 fold enrichment (6-mer frequency, TF over GST control)"
same,binding signal,[18],"1.6 fold enrichment (6-mer frequency, TF over GST control)"
same,binding signal,[19],"1.56 fold enrichment (6-mer frequency, TF over GST control)"
